A selection: hits, their analogues and other compounds. The true share with any hit is near 3.3%.
GBA mod: Glucocerebrosidase; Potency, µM; AID 360, 2006; purified enzyme, resorufin glucoside fluorescence (screen aimed at inhibitors), 20 min; Lysosomal acid glucosylceramidase (Homo sapiens), P04062; 1.1% of 48,000 active; in the data active = potency below about 15 µM; inconclusive = mostly about 16 µM to 33 µM;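 also: potency is read from the fitted curve at half-maximal effect; the screen sought inhibitors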
Target sequence (P04062 whole entry, looked up): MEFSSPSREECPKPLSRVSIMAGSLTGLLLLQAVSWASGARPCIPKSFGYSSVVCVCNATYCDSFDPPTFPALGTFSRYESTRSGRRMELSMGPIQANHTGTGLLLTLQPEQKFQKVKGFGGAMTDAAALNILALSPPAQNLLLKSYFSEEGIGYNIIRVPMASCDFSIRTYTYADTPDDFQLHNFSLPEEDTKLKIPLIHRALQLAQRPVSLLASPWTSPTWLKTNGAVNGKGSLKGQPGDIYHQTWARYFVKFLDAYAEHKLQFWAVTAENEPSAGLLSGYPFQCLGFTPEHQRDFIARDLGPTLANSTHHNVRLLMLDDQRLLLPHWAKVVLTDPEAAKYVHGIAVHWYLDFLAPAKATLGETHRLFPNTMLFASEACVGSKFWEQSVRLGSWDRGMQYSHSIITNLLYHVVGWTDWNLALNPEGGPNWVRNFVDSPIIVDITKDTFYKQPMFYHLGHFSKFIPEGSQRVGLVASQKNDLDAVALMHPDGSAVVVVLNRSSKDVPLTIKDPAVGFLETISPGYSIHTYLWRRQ
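Compounds titrated against 0.2 nM normal enzyme, 30 uM resorufin beta-D-glucopyranoside substrate, citrate/phosphate buffer with taurocholate and tween-20, pH 5.9. Reaction ran 20 min at room temperature; fluorescence (Ex 548/Em 600) gave AC50.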
UbGFP stabilizer: Ubiquitin-GFP Assay. Ubiquitin-GFP reporter cells, proteasome inhibition, GFP fluorescence; response scale: untreated = 0%, 10 µM MG-132 = 100%. Potency, µM (series often up to 45.9 µM), without a hit: top-dose activation (GFP accumulation), most hits filed as activators. 67,000 tested, under 10 active. AID 526, 2006; active = well fitted activation curve with a large enough effect, not every such curve was filed as active; inconclusive = small, poorly fitted or top-dose-only effect, or another doubt; inactive = no such curve, though single readings can be large or run the other way; also: potency is read from the fitted curve at half-maximal effect
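Proteasome block read as GFP accumulation: ubiquitin(G76V)-GFP U2OS cells exposed to compound (2.9 nM–46 uM) for 4 hr at 37 C. Normalization used untreated cells as 0% and 10 uM MG-132 as 100%; concentration-response curves fitted.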
HBB splice mod: qHTS Assay for Modulators of Hemoglobin Beta Chain Splicing | 0.06% of 65,000 active | Potency, µM (top dose mostly 46.1 µM), without a hit: top-dose activation, actives largely listed as activators | AID 925, 2007 | HBB splicing reporter cell assay, activation; EGFP reporter with mutant IVS2-654 intron; response scale: normalised to 500 nM splice-correcting PNA; also: potency is read from the fitted curve at half-maximal effect; 0% is about no effect
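HeLa cells stably expressing EGFP interrupted by mutant beta-globin intron 2 (IVS2-654), 500/well in 2% FCS. Treated with compound for 2 days at 37C. Splicing correction scored as total well GFP intensity (488 nm excitation, 500-520 nm emission); 500 nM antisense PNA served as control.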
Epigenetic mod: qHTS Assay for Epigenetic Modulators. mouse C127i GFP locus derepression, cytometry, 30 h. Potency, µM (doses to about 46.1 µM), for the others: at the highest dose GFP derepression (activation). 0.09% of 68,000 active. AID 597, 2007; also: % of control where 0% means no effect
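Locus derepression in mouse mammary C127i cells whose integrated CMV-GFP reporter is normally silent; GFP expression after 30 h compound treatment was quantified by counting fluorescent cells.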
Bst PK mod: Pyruvate Kinase. purified pyruvate kinase, luminescence ATP production; ribose 5-phosphate activator present at AC10. Potency, µM. 1.2% of 51,000 active. AID 361, 2006; in the data active = potency below about 11 µM; inconclusive = mostly about 12 µM to 25 µM;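 the screen sought inhibitors and activators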;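 also: potency is read from the fitted curve at half-maximal effect; scaled between full activation by ribose 5 phosphate and full inhibition by luteolin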
FLuc inh: qHTS Assay for Inhibitors of Firefly Luciferase; Luciferin 4-monooxygenase (Photinus pyralis), P08659; purified firefly luciferase, luminescence, 8 min; Potency, µM (top dose mostly 57.1 µM), inactives show at the top dose activity change, negative = inhibition, usual class: inhibitors; 2.2% of 72,000 active; AID 411, 2009; also: potency is read from the fitted curve at half-maximal effect; % is scaled to controls: 0 for no effect and ±100 for the full control effect; nearly all actives have a fitted effect of over 40% in size
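Compounds were tested as concentration series (qHTS) against purified P. pyralis luciferase with luciferin and 10 uM ATP in 50 mM imidazole pH 7.2, 50 mM KCl, 7 mM MgCl2, 0.01% Tween 20, 0.05% BSA. Luminescence was read after 8 min at ambient temperature.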
* = called active by the depositor; [ ] = dose if it differs, or a comment. Unless noted, calls follow the shape of the dose curve; as a rule, active = well fitted curve in the direction sought with a large enough effect; inconclusive = small, poorly fitted or top-dose-only effect, or another doubt; inactive = no such curve, though single readings can be large; an effect the other way counts as inactive or inconclusive.

Screening COCCn1c(=O)cnc2cnc(OC)nc21 returned UbGFP stabilizer 1.1%, HBB splice mod 0.4%, Epigenetic mod 2.2%[9.22 µM] and FLuc inh 0.1%[11.4 µM].
Screening CC(=O)c1c(C)n(C)c2ccc(OC(=O)c3ccco3)cc12 returned GBA mod >76.9, UbGFP stabilizer -7.5%, Epigenetic mod -1.7%, Bst PK mod 8.37* and FLuc inh -1.4%.
`O=C(COC(=O)c1cc2ccccc2o1)c1ccccc1` gave UbGFP stabilizer -13.6%[9.17 µM], HBB splice mod -0.7%[0.0738 µM], Epigenetic mod -1.5% and FLuc inh 12.6µM*.
Screening O=C(Nc1cccnc1)c1cc(-c2cccs2)on1 returned GBA mod >76.9, UbGFP stabilizer 2.5%, HBB splice mod 1.2%, Epigenetic mod 1.1%, Bst PK mod >57 and FLuc inh -16.1%.
`COc1ccc(/C=C/N(CCc2ccc(OC)c(OC)c2)C(C)=O)cc1` gave HBB splice mod 1.3%[9.22 µM].
`Nc1nc(CN2CCN(c3cccc(Cl)c3)CC2)nc(N2CCCc3ccccc32)n1` gave GBA mod 13.8*, UbGFP stabilizer -4.8%, HBB splice mod -0.3%, Epigenetic mod 0.0%, Bst PK mod >57 and FLuc inh -1.1%.
`C=C(C)Cn1c(SCC#N)nc2ccccc2c1=O` gave GBA mod >76.9, UbGFP stabilizer -0.4%, HBB splice mod -0.8%, Epigenetic mod -1.1%, Bst PK mod >57 and FLuc inh -1.0%.
`N#Cc1c(/N=C/c2ccco2)sc2c1CCC2` gave GBA mod >76.9, UbGFP stabilizer -3.8%, HBB splice mod -0.4%, Epigenetic mod -3.7% and FLuc inh 2.51µM*.
For C[C@@H]1C[C@@H]2[C@H]3CCC4=CC(=O)C=C[C@]4(C)[C@]3(Cl)[C@@H](O)C[C@@]2(C)[C@@]1(O)C(=O)CO the results were UbGFP stabilizer -0.1%, HBB splice mod 3.9%, Epigenetic mod -2.2% and FLuc inh -6.7%.
O=C(NC1CC2CCCC(C1)N2C1CC1)NC12CC3CC(CC(C3)C1)C2 (stereo not given) was read as GBA mod 10.5*, UbGFP stabilizer -1.8%, HBB splice mod -3.7%, Epigenetic mod -2.7%, Bst PK mod >57 and FLuc inh -32.5%.
For Cc1ccc(Nc2nc(N)nc(CN3CCN(Cc4ccc5c(c4)OCO5)CC3)n2)cc1Cl the results were GBA mod inconclusive, UbGFP stabilizer -10.4%, HBB splice mod 1.4%[1.84 µM], Epigenetic mod 2.6%, Bst PK mod >57 and FLuc inh 1.2%.
Nc1nonc1-c1noc(COc2ccccc2Cl)n1 was read as GBA mod >76.9, UbGFP stabilizer 1.4%, HBB splice mod -0.6%, Epigenetic mod 0.2% and FLuc inh 12.6µM*.
Cn1ccnc1SCC(=O)c1cc2ccccc2o1 was read as GBA mod >76.9, UbGFP stabilizer 6.6%, HBB splice mod 0.3%[57.5 µM], Epigenetic mod 1.6%, Bst PK mod >57 and FLuc inh -18.2%.
`NC(=O)c1c(NC(=O)c2cc3ccccc3o2)sc2c1CCC2` gave GBA mod >76.9, UbGFP stabilizer 1.7%, HBB splice mod -0.8%[57.5 µM], Epigenetic mod 18.5% and FLuc inh 3.16µM*.
COC(=O)Cc1cc(=O)[nH]c(Nc2nc3ccccc3o2)n1 was read as UbGFP stabilizer 11.7%[9.17 µM], HBB splice mod -1.5%[0.0738 µM], Epigenetic mod 0.4% and FLuc inh 15.8µM*.
`COCCCn1c(SCC(=O)OC2CCCCC2)nnc1-c1ccco1` gave GBA mod >76.9, UbGFP stabilizer 4.2%, HBB splice mod 2.0%, Epigenetic mod 1.3% and FLuc inh 25.1µM*.
`COC(=O)C1=C(C)NC(C)=C(C(=O)OCCN(C)Cc2ccccc2)[C@@H]1c1cccc([N+](=O)[O-])c1` gave UbGFP stabilizer -0.1%, HBB splice mod 1.3%, Epigenetic mod -2.2% and FLuc inh -3.6%.
For COc1ccc2c(c1)c(C(=O)CN1CCN(C(=O)c3ccco3)CC1)c(C)n2C the results were GBA mod >76.9, UbGFP stabilizer -1.8%, HBB splice mod -2.3%[57.5 µM], Epigenetic mod 1.6%, Bst PK mod >57 and FLuc inh 1.8%.
Screening Cc1cc(C)cc(Nc2ncc3c(n2)CCCC3=O)c1 returned GBA mod >76.9, UbGFP stabilizer 5.5%, HBB splice mod 2.4%[1.84 µM], Epigenetic mod 1.6% and FLuc inh 12.6µM*.
Screening Cc1cc(=O)oc2cc(OC3C=CC(C#CC(C)(C)C)OC3CO)ccc12 (stereo not given) returned HBB splice mod 4.0%[9.22 µM].
For O=C(Nc1cccnc1)c1ccccc1Oc1ccccc1 the results were GBA mod >76.9, UbGFP stabilizer 10.7%, HBB splice mod 1.3%, Epigenetic mod 0.0%, Bst PK mod >57 and FLuc inh 1.3%.
Screening Cc1ccc(O)c(N=CC2=C(O)c3ccccc3C2=O)c1 returned UbGFP stabilizer 7.4%, HBB splice mod 0.8%, Epigenetic mod -2.3% and FLuc inh 25.1µM*.
Screening Cc1cccc(C)c1Nc1nc2ccccc2o1 returned UbGFP stabilizer 16.0%, HBB splice mod -0.7% and FLuc inh -1.7%.
`COc1ccc(CC(=O)N2CCN(c3ccccn3)CC2)cc1` gave GBA mod >76.9, UbGFP stabilizer -2.7%, HBB splice mod -1.1%, Epigenetic mod 2.9%, Bst PK mod >57 and FLuc inh -1.3%.
For CC(=O)c1ccc(OC2C=CC(C#Cc3ccc(Br)cc3)OC2CO)cc1 (stereo not given) the results were HBB splice mod 3.0%[9.22 µM].
`Cc1ccc(Nc2nc(N)nc(CN3CCN(c4ccccc4)CC3)n2)cc1Cl` gave GBA mod 4.19*, UbGFP stabilizer 3.5%, HBB splice mod -4.1%[57.5 µM], Epigenetic mod -2.2%, Bst PK mod >57 and FLuc inh -1.3%.
CC(C)=CCC/C(C)=C/CO/N=C1/C[C@@H](O)[C@@H](O)[C@@H]2[C@@H]3C(=O)N(Cc4ccccc4)C(=O)[C@H]3CC[C@H]12 was read as HBB splice mod 0.4%[9.22 µM] and FLuc inh -0.2%[11.4 µM].
COc1ccc(C(=O)/C=C/Nc2cccc(C)n2)cc1OC was read as Epigenetic mod -2.6%[20.6 µM], Bst PK mod 0.632* and FLuc inh 10µM*.
COc1ccc(-c2cc(C(=O)N3CCCc4ccccc43)no2)cc1 was read as GBA mod >76.9, UbGFP stabilizer -9.7%, HBB splice mod 0.7%, Epigenetic mod -2.4%, Bst PK mod inactive and FLuc inh 15.8µM*.
